# Test results from PubChem BioAssay (Tox21).
# “And” between values parts separate entries of the source, which are not always exact repeats. Equal values may be shown once. A number with no mark means an inactive call. Inconclusive results are not listed. A call without a number means that no potency is given here. The source made the active and inactive calls. Unless noted, the call rests on the fitted dose curve; in most records, active means well fitted curve in the direction sought with a large enough effect in the repeat runs; inconclusive means weak or mixed curves; inactive means no such curve, though single readings can be large; an effect the other way counts as inactive or inconclusive.
# Legend:
# [1] = qHTS assay to identify small molecule agonists of the hypoxia (HIF-1) signaling pathway - cell viability counter screen (AID 1224844; calls by dose curve; further: nearly all actives have a fitted effect of over 50% in size; further: potency means the concentration at half of the fitted maximal effect)
# Method in brief: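 In this counter screen, HRE-bla ME-180 cell viability after 17 hrs of compound exposure at 37C was read by CellTiter-Glo luminescence, multiplexed with the beta-lactamase reporter measurement.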
# [2] = qHTS assay to identify small molecule agonists of H2AX (AID 1224845; active means well fitted activation curve with a large enough effect in the signal ratio in the repeat runs, not every such curve was filed as active; the % refers to the signal ratio; further: potency means the concentration at half of the fitted maximal effect)
# Method in brief: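 Wild-type CHO-K1 cells plated overnight, then exposed 3 hr at 37C to compounds at 15 concentrations (0.76% DMSO). Lysed, then HTRF anti-pH2AX(S139)-cryptate/anti-H2AX-d2 detection after 24 hr at room temperature; emissions 665 and 620 nm.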
# [3] = qHTS assay to identify small molecule agonists of H2AX - cell viability counter screen (AID 1224847; calls by dose curve; further: nearly all actives have a fitted effect of over 30% in size; further: potency means the concentration at half of the fitted maximal effect)
# Method in brief: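 We seed wild-type CHO-K1 cells overnight, treat them for 3 hr at 37C with compounds in 15-concentration series, and quantify remaining viability by CellTiter-Glo luminescence.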
# [4] = qHTS assay to identify small molecule antagonists of the estrogen related receptor (ERR) signaling pathway from Tox21 library (AID 1224848); further: nearly all actives have a fitted effect of over 50% in size; further: potency means the concentration at half of the fitted maximal effect
# Method in brief: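 Tox21 10K compounds in DMSO tested for ERR pathway antagonism in NTP's ERR cell line; 18 h, 37 C exposure; ONE-Glo luminescence.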
# [5] = qHTS assay to identify small molecule agonists of the estrogen related receptor (ERR) signaling pathway from Tox21 library (AID 1224849; calls by dose curve; further: nearly all actives have a fitted effect of over 15% in size); details: ERR reporter cell line, ONE-Glo luciferase, 18 h
# Method in brief: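 Luciferase activity in ERR pathway reporter cells served as the agonist readout; exposure lasted 18 h at 37 C, with ONE-Glo detection after 30 min at room temperature.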
# [6] = qHTS RealTime-Glo MT Cell Viability Assay in HepG2 cells - 24 hour (AID 1224867); further: nearly all actives have a fitted effect of over 50% in size; further: potency means the concentration at half of the fitted maximal effect
# Method in brief: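 qHTS, HepG2, 600 cells/well, RealTime-Glo (NanoLuc + prosubstrate) added with cells; 5 h preincubation; DMSO compound addition; 37 C; luminescence at 0/8/16/24/32/40 h.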
# [7] = qHTS RealTime-Glo MT Cell Viability Assay in HEK293 cells - 32 hour (AID 1224868); further: nearly all actives have a fitted effect of over 50% in size; further: potency means the concentration at half of the fitted maximal effect
# Method in brief: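 Assay medium contained NanoLuc luciferase plus cell-permeant prosubstrate, added with HEK293 cells at 600 cells/well. After 5 h at 37 C/5% CO2 compounds were added; plates stayed at 37 C for 40 h with serial luminescence reads.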
# [8] = A CellTox Green Cytotoxicity Assay to monitor cytotoxicity in HEK293 cells - 0 hour (AID 1224869); further: nearly all actives have a fitted effect of over 50% in size
# Method in brief: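 Real-time, in one plate: 600 HEK293 cells/well with dead-cell DNA dye, pinned compound after 5 h, 37 C incubation over 40 h; viable cells give no appreciable fluorescence.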
# [9] = qHTS RealTime-Glo MT Cell Viability Assay in HepG2 cells - 40 hour (AID 1224870); further: nearly all actives have a fitted effect of over 50% in size; further: potency means the concentration at half of the fitted maximal effect
# Method in brief: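 HepG2 cells mixed with RealTime-Glo MT reagents (NanoLuc plus cell-permeant prosubstrate) were seeded at 600 cells/well, incubated 5 h at 37 C/5% CO2, then pinned with compounds in DMSO; nonlytic luminescence tracked viability during 40 h treatment.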
# [10] = qHTS assay to identify small molecule agonists of the hypoxia (HIF-1) signaling pathway (AID 1224846; active means well fitted activation curve with a large enough effect in the signal ratio in the repeat runs, not every such curve was filed as active; the % refers to the signal ratio)
# Method in brief: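 ME-180 HRE-bla reporter cells; compounds in DMSO, 17 h at 37C; read-out beta-lactamase via CCF4-AM FRET.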
# [11] = at 92.4 µM (top of the series) unless noted
SMILES,Potency [1],Potency [2],Potency [3],Potency [4],"activity change, positive = activation [5, 11]",Potency [6],Potency [7],Potency [8],Potency [9],Potency [10],"activity change, positive = activation ([5]; at 42.5 µM (top of the series)) [%]","activity change, positive = activation ([5]; at 92.4 µM (top of the series)) [%]"
O=c1[nH]sc2ccccc12,21.9 µM (active),inactive,101 µM (active),43.3 µM (active),-73.9%,21.9 µM (active),30.9 µM (active),inactive,21.9 µM (active),,,
CCCCCCCCS(=O)C(C)Cc1ccc2c(c1)OCO2 (centres undefined),inactive,inactive,,,,inactive,,inactive,inactive,inactive,,
CCC(C)(C)C1CCCCC1OC(C)=O (centres undefined),inactive,inactive,inactive,inactive,-0.855%,inactive,inactive,inactive,inactive,inactive,,
Oc1ccc(Cl)cc1Sc1cc(Cl)ccc1O,26.8 µM (active),inactive,35.7 µM (active),10.8 µM (active) and 11.9 µM (active),,,19.5 µM (active) and 23.9 µM (active),inactive,,,-51.1,-52
CC(C)(C)CC(C)(C)c1ccc(OCCOCC[N+](C)(C)Cc2ccccc2)cc1,19.5 µM (active) and 9.52 µM (active),inactive,101 µM (active) and 49.2 µM (active),6.85 µM (active) and 5.96 µM (active),,48.9 µM (active) and 9.52 µM (active),12.3 µM (active) and 9.52 µM (active),inactive,24.5 µM (active) and 9.52 µM (active),,-58.4,-70.8
Cc1cc(N)c(S(=O)(=O)O)cc1Cl,inactive,inactive,inactive,inactive,5.22%,inactive,inactive,inactive,inactive,,,
CCCCCCCCCCC=O,inactive,inactive,inactive,inactive,0.203%,inactive,inactive,inactive,inactive,inactive,,
O=c1[nH]cnc2nc[nH]c12,inactive,inactive,,inactive,9.65% [at 42.5 µM],inactive,inactive,inactive,inactive,inactive,,
COC(=O)c1cc(Cl)ccc1OC,inactive,inactive,,,,inactive,inactive,inactive,inactive,inactive,,
Fc1ccc([C@@H]2CCNC[C@H]2COc2ccc3c(c2)OCO3)cc1,inactive,inactive,,,,,,inactive,,inactive,,
Cc1cc(O)c(C(C)(C)C)cc1C(C)(C)C,43.6 µM (active),89.8 µM (active),50.5 µM (active),61.1 µM (active),-68.9%,43.6 µM (active),17.4 µM (active),inactive,,,,
Oc1ccc2c(c1)-c1ccccc1C2,inactive,inactive,inactive,,-22%,inactive,,inactive,inactive,inactive,,
C[C@H](CCC(=O)O)[C@H]1CC[C@H]2[C@@H]3CC[C@@H]4C[C@H](O)CC[C@]4(C)[C@H]3CC[C@]12C,43.5 µM (active) and 34.7 µM (active),89.4 µM (active) and 56.6 µM (active),100 µM (active) and 80 µM (active),inactive,-9.3% and -27.2%,inactive,inactive,inactive,inactive,,,
Cc1ccc(O)c(C(C)(C)C)c1,inactive,inactive,89.6 µM (active),,,inactive,inactive,inactive,inactive,inactive,,
CCN(CCC#N)c1ccc(N=Nc2c(Cl)cc([N+](=O)[O-])cc2Cl)cc1,inactive,inactive,56.6 µM (active),,-27%,,inactive,inactive,,inactive,,
CNC(=O)c1ccccc1,inactive,inactive,inactive,,,inactive,inactive,inactive,inactive,inactive,,
O=c1[nH]sc2cc(Cl)ccc12,0.535 µM (active),inactive,inactive,0.106 µM (active),-42.9% [at 42.5 µM],26.8 µM (active),inactive,inactive,,,,
NC(=O)CC[C@@H]1NC(=O)[C@H](Cc2ccccc2)NC(=O)[C@H](Cc2ccc(O)cc2)NC(=O)CCSSC[C@@H](C(=O)N2CCC[C@H]2C(=O)N[C@@H](CCCN=C(N)N)C(=O)NCC(N)=O)NC(=O)[C@H](CC(N)=O)NC1=O,inactive,inactive,inactive,,,inactive,inactive,inactive,inactive,inactive,,
CCc1cc(Cc2cc(CC)cc(C(C)(C)C)c2O)c(O)c(C(C)(C)C)c1,11 µM (active),50.5 µM (active),31.8 µM (active),30.6 µM (active),-75.4%,49 µM (active),19.5 µM (active),inactive,54.9 µM (active),,,
Nc1c(Cl)cc(Cl)cc1Cl,inactive,inactive,,,,inactive,inactive,inactive,inactive,inactive,,

SMILES,Potency [1],Potency [2],Potency [3],Potency [4],"activity change, positive = activation [5, 11]",Potency [6],Potency [7],Potency [8],Potency [9],Potency [10],"activity change, positive = activation ([5]; at 42.5 µM (top of the series)) [%]","activity change, positive = activation ([5]; at 92.4 µM (top of the series)) [%]"
C[C@H]1[C@H]2CC[C@H]3[C@@H]4CC=C5C[C@@H](N(C)C)CC[C@]5(C)[C@H]4CC[C@]23CN1C,inactive,inactive,inactive,inactive,,inactive,,inactive,inactive,inactive,,
CCCCCCCC(=O)[O-].CCCCCCCC(=O)[O-].[Zn+2],inactive,inactive,inactive,,,inactive,inactive,inactive,inactive,inactive,,
O=C1C=CC(=O)N1,11.3 µM (active),14.6 µM (active),82.2 µM (active),inactive,-71.7%,22.5 µM (active),12.6 µM (active),inactive,22.5 µM (active),,,
C/C=C(\C)C(=O)OCc1ccccc1,inactive,inactive,inactive,inactive,5.16%,inactive,inactive,inactive,inactive,,,
CCCN(CCC)c1c([N+](=O)[O-])cc(C(F)(F)F)c(N)c1[N+](=O)[O-],13.8 µM (active),35.6 µM (active),50.4 µM (active),30.5 µM (active),-75.7%,54.8 µM (active),19.4 µM (active),inactive,,,,
Cc1cccc(S(=O)(=O)O)c1C,inactive,inactive,,,,inactive,inactive,inactive,inactive,inactive,,
CC(C)(C)C(=O)OCOC(=O)C1N2C(=O)CC2S(=O)(=O)C1(C)C (centres undefined),inactive,inactive,inactive,,,inactive,inactive,inactive,inactive,inactive,,
COc1cccc(N)c1,inactive,inactive,inactive,inactive,-25.2%,inactive,inactive,inactive,inactive,inactive,,
N#CC1(c2ccc(F)cc2)CCC(=O)CC1,inactive,inactive,inactive,inactive,6.11% [at 42.5 µM],inactive,inactive,inactive,inactive,,,
C1CCCC1,inactive,inactive,,inactive,9.59%,inactive,inactive,inactive,inactive,inactive,,
Clc1ccc2nsnc2c1NC1=NCCN1,inactive,inactive,inactive,inactive,-5.33% [at 42.5 µM],inactive,inactive,inactive,inactive,inactive,,
O=C(Oc1ccccc1)c1ccccc1C(=O)Oc1ccccc1,inactive,inactive,,,,inactive,inactive,inactive,inactive,inactive,,
CN(C)c1ccc(SC#N)cc1,inactive,inactive,inactive,,,inactive,inactive,inactive,inactive,inactive,,
CN(C)CCCOC1(Cc2ccccc2)CCCCCC1,inactive,inactive,inactive,,,inactive,inactive,inactive,inactive,inactive,,
NNC(=O)c1cccc(C(=O)NN)c1,inactive,inactive,,,,inactive,inactive,inactive,inactive,inactive,,
COc1cc(/C=C/C(=O)O[C@H]2CC[C@]34C[C@]35CC[C@]3(C)[C@@H]([C@H](C)CCC=C(C)C)CC[C@@]3(C)[C@@H]5CC[C@H]4C2(C)C)ccc1O,inactive,inactive,,inactive,-5.43% [at 42.5 µM],inactive,inactive,inactive,inactive,inactive,,
NC(=O)NS(=O)(=O)c1ccc(N)cc1,inactive,inactive,inactive,,,inactive,inactive,inactive,inactive,,,
Cc1c(C)c2c(c(C)c1OC(=O)CCC(=O)O)CC[C@@](C)(CCC[C@H](C)CCC[C@H](C)CCCC(C)C)O2,1.4 µM (active),inactive,inactive,inactive,-23.6%,,,inactive,55.6 µM (active),,,
CC(C)OC(=O)c1cc2c(OCC(O)CNC(C)(C)C)cccc2[nH]1 (centres undefined),inactive,inactive,inactive,,,inactive,9.52 µM (active),inactive,inactive,,,
O=C(Nc1cccc([N+](=O)[O-])c1)c1cc2ccccc2cc1O,inactive,inactive,11.3 µM (active),,-21.9%,inactive,,inactive,inactive,,,
